Assay results: PubChem BioAssay (EPA / NIEHS)
Results filed as inconclusive are left out. Active and inactive are the calls of the source. Rule for the calls, unless noted: active = hit-call score of the fitted dose curve at least 0.9, where 1 is the maximum; inactive = score below 0.9.

Key:
[1] = read-out: Monocyte Chemoattractant Protein-1 (MCP1), CCL2 (gene 6347); assay: BSK_SAg_MCP1: BioMAP Diversity Plus: SAg Assay for Monocyte Chemoattractant Protein-1 (MCP1) Biomarker Activity (AID 2283090); conditions: primary human HUVEC with PBMC; actives raise or lower the signal
Outline: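 Values derive from bidirectional fitting of ELISA-measured MCP1 against DMSO controls. Readings were taken 24 h after dosing human vascular endothelial cells co-cultured with peripheral blood mononuclear cells under superantigen stimulation.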

[2] = read-out: E-selectin (Homo sapiens) (UniProt P16581); assay: BSK_SAg_Eselectin: BioMAP Diversity Plus: SAg Assay for Eselectin Biomarker Activity (AID 2283091); conditions: primary human HUVEC with PBMC; actives raise or lower the signal
Outline: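 Primary human endothelial cells and peripheral blood mononuclear cells were co-cultured and exposed to chemical for 24 hours. E-selectin levels were then quantified by ELISA, with bidirectional curve fitting normalised to DMSO controls.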

[3] = BSK_SAg_PBMCCytotoxicity: PBMC Cytotoxicity Assessment in the BioMAP Diversity Plus: SAg Assay (AID 2283093); conditions: primary human HUVEC with PBMC;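 note: PBMC viability measured as Alamar Blue reduction fluorescence at 546/580 nm; fitted both ways against DMSO so a hit may be loss or gain of signal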;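 for AC50: PBMC superantigen activated with SEB plus TSST-1 one hour after compound addition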
Outline: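 Alamar Blue reduction (6 h, 546/580 nm) reports PBMC cytotoxicity after 90 h superantigen activation (SEB, TSST-1; 20 ng/mL final each) with 1 h compound pre-treatment. Gain or loss of signal fitted versus DMSO.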

[4] = read-out: Interleukin-8 (IL8), CXCL8 (gene 3576); assay: BSK_SAg_IL8: BioMAP Diversity Plus: SAg Assay for Interleukin-8 (IL8) Biomarker Activity (AID 2283094); conditions: primary human HUVEC with PBMC; actives raise or lower the signal
Outline: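 ELISA readout of IL-8 from a superantigen-activated endothelial/PBMC primary human co-culture, taken 24 h post-dosing and fitted in both directions against DMSO; parallel SRB total-protein staining flags overt cytotoxicity.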

[5] = BSK_SAg_Proliferation: Cell Proliferation Assessment in the BioMAP Diversity Plus: SAg Assay (AID 2283095); conditions: primary human HUVEC with PBMC;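 note: relative cell number as total protein by SRB absorbance in sub-confluent culture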
Outline: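 Relative cell number in the endothelial cell/PBMC co-culture was quantified at 96 h by SRB staining (0.1% SRB, 10% TCA fixation, read at 560 nm). Curves were fitted in both directions relative to DMSO baseline.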

[6] = BSK_SAg_SRB: Viability Assessment in the BioMAP Diversity Plus: SAg Assay (AID 2283096); conditions: primary human HUVEC with PBMC;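 note: cells read one day after compound addition; hits may be either gain or loss of signal compared with DMSO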
Outline: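 This overt-cytotoxicity endpoint quantifies protein in human endothelial/PBMC co-cultures at 24 h using SRB absorbance (560 nm) after trichloroacetic acid fixation. Values reflect signal change from the DMSO negative control, fitted bidirectionally.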

[7] = read-out: Monokine induced gamma interferon (MIG), CXCL9 (gene 4283); assay: BSK_SAg_MIG: BioMAP Diversity Plus: SAg Assay for Monokine induced gamma interferon (MIG) Biomarker Activity (AID 2283092); conditions: primary human HUVEC with PBMC; actives raise or lower the signal
Outline: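 Endothelial cells and PBMC were co-cultured, exposed to test chemicals, and sampled 24 h later. MIG was measured by ELISA, and responses were fitted in both directions relative to DMSO.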

[8] = target: human CYP2A6, CYP2A6 (gene 1548) (UniProt P11509); assay: NVS_ADME_hCYP2A6: NovaScreen (NVS) CYP450-related Enzyme Activity (ADME) Assay for human CYP2A6 (AID 2283099; active = hit-call score of the fitted dose curve at least 0.9, where 1 is the maximum)
Outline: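 Recombinant human CYP2A6 from insect cells was incubated with chemical for 0.5 h and activity read by fluorescence. Single-concentration duplicates at 10 uM preceded concentration-response testing to 20 uM, with activity referenced to acetonitrile.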

[9] = target: human CYP1A1, CYP1A1 (gene 1543) (UniProt P04798); assay: NVS_ADME_hCYP1A1: NovaScreen (NVS) CYP450-related Enzyme Activity (ADME) Assay for human CYP1A1 (AID 2283100; active = hit-call score of the fitted dose curve at least 0.9, where 1 is the maximum)
Experimental: NVS_ADME_hCYP1A1 is a biochemical, single-readout assay that uses extracted gene-proteins in a cell-free assay. Measurements were taken 1 hour after chemical dosing in a 96-well plate.NVS_ADME_hCYP1A1 is one of one assay component(s) measured or calculated from the NVS_ADME_hCYP1A1 assay. It is designed to make measurements of enzyme activity, a form of enzyme reporter, as detected with fluorescence intensity signals by Fluorescence technology.Data from the assay component NVS_ADME_hCYP1A1 was analyzed into 1 assay endpoint. This assay endpoint, NVS_ADME_hCYP1A1, was analyzed in the positive analysis fitting direction relative to Acetonitrile as the negative control and baseline of activity. Using a type of enzyme reporter, loss-of-signal activity can be used to understand changes in the enzymatic activity as they relate to the gene CYP1A1. Furthermore, this assay endpoint can be referred to as a primary readout, because this assay has produced multiple assay endpoints where this one serves a enzymatic activity function. To generalize the intended target to other relatable targets, this assay endpoint is annotated to the cyp intended target family, where the subfamily is xenobiotic metabolism. […]

Measured: AC50

Sequence of E-selectin (Homo sapiens) (P16581 whole entry, looked up): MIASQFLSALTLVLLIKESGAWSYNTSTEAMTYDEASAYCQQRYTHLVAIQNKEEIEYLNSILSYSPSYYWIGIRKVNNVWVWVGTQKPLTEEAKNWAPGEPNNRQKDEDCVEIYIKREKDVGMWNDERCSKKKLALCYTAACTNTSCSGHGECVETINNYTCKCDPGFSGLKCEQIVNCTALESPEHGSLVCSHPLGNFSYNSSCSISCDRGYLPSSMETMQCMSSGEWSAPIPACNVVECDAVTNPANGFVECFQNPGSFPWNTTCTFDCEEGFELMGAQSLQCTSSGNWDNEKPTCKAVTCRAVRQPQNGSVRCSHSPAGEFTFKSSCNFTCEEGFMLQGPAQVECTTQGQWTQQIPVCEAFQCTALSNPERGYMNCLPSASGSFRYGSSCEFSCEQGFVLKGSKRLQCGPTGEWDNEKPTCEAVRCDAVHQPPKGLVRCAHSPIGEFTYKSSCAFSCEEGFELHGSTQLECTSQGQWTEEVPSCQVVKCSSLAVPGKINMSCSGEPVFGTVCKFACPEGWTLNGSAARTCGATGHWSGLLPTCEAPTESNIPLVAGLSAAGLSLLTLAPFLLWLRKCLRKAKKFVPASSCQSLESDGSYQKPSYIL
Sequence of human CYP2A6, CYP2A6 (gene 1548) (P11509 whole entry, looked up): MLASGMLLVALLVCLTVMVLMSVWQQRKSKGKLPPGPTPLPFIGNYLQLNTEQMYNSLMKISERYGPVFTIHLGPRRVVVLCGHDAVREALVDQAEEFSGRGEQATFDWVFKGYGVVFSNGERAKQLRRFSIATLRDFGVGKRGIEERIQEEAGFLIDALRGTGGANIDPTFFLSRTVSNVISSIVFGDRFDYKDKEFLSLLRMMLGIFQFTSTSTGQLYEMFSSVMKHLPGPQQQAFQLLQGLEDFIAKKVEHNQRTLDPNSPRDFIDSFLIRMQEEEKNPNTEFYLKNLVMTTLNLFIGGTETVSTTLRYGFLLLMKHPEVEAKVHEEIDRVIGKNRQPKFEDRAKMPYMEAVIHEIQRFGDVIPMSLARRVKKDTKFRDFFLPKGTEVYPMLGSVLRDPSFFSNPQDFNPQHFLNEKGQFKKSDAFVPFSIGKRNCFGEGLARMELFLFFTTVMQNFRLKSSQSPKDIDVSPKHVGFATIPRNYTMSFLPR
Sequence of human CYP1A1, CYP1A1 (gene 1543) (P04798 whole entry, looked up): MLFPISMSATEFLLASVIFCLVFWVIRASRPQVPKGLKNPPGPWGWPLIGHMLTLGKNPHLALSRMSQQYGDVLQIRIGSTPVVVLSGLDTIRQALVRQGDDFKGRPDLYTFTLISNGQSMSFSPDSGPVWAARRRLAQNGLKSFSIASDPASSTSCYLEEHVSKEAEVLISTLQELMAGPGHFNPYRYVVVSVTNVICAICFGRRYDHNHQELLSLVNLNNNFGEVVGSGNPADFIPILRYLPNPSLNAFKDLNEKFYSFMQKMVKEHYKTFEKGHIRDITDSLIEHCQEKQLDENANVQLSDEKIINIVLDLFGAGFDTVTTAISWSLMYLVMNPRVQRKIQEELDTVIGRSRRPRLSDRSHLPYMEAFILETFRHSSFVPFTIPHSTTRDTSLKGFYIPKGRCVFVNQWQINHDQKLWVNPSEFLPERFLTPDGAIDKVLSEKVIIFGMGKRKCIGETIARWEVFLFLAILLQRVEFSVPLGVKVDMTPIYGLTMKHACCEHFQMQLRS

O=C(O)c1cccc(C(=O)O)c1
not listed: [7] | [8] | [9]
inactive: all other assays above

c1ccc2c(c1)-c1cccc3c1c-2cc1ccccc13
inactive: [1] | [7] | [4] | [6]
active: [2] 0.566 µM

NC(N)=O
inactive: [1] | [2] | [7] | [4] | [6]

CCCCCCCC/C=C\CCCCCCCC(=O)OC[C@@H](O)[C@H]1OC[C@H](O)[C@H]1O
not listed: [7] | [8] | [9]
inactive: all other assays above

CCCCCCCC1CCC(=O)O1 (centres undefined)
inactive: [1] | [2] | [7] | [4] | [6]

O=S(=O)(O)CCC(F)(F)C(F)(F)C(F)(F)C(F)(F)C(F)(F)C(F)(F)F
not listed: [7] | [8] | [9]
inactive: all other assays above

O=c1[nH]cnc2c1ncn2[C@H]1CC[C@@H](CO)O1
inactive: [1] | [2] | [7] | [4] | [6]

CC[C@H](C)C(=O)O[C@H]1C[C@H](O)C=C2C=C[C@H](C)[C@H](CC[C@@H](O)C[C@@H](O)CC(=O)O)[C@H]21
inactive: [7] | [6]
active: [1] 14.6 µM | [2] 7.03 µM | [4] 11.9 µM

OCCNCCO
inactive: [1] | [2] | [7] | [4] | [6]

Nc1ccn([C@@H]2O[C@H](CO)[C@@H](O)[C@@H]2O)c(=O)n1
inactive: [1] | [7] | [4]
active: [2] 8.71 µM | [6] 20 µM

COc1cc(C(C)C)c2c(c1)S(=O)(=O)N(COc1cc(=O)n3cccc(OCCN4CCCCC4)c3n1)C2=O
inactive: [7] | [6]
active: [1] 5 µM | [2] 5 µM | [5] 7.69 µM

CCCCCCCCCCCCCCCCOS(=O)(=O)O
inactive: [1] | [2] | [7] | [4] | [6]

NCC(F)(F)C(F)(F)C(F)(F)C(F)(F)F
not listed: [7] | [8] | [9]
inactive: all other assays above

FC(F)(F)COC(OCC(F)(F)F)OCC(F)(F)F
inactive: [1] | [2] | [7] | [4] | [6]

OC(Cn1cncn1)(Cn1cncn1)c1ccc(F)cc1F
not listed: [7] | [8] | [9]
inactive: all other assays above

CCCCCCCCCC
not listed: [3] | [8] | [9]
inactive: all other assays above

O=C(NO)C1(NS(=O)(=O)c2ccc(Oc3ccc(F)cc3)cc2)CCOCC1
inactive: [1] | [2] | [7] | [4] | [6]

OC[C@H]1O[C@@H]2O[C@H]3[C@H](O)[C@@H](O)[C@@H](O[C@H]4[C@H](O)[C@@H](O)[C@@H](O[C@H]5[C@H](O)[C@@H](O)[C@@H](O[C@H]6[C@H](O)[C@@H](O)[C@@H](O[C@H]7[C@H](O)[C@@H](O)[C@@H](O[C@H]1[C@H](O)[C@H]2O)O[C@@H]7CO)O[C@@H]6CO)O[C@@H]5CO)O[C@@H]4CO)O[C@@H]3CO
not listed: [7] | [8] | [9]
inactive: all other assays above

Cc1cccc(O)c1C
inactive: [1] | [2] | [3] | [4] | [6]

CCCCCCCCCCCCCCO
active: [1] 34.2 µM | [2] 36.3 µM | [4] 31.8 µM | [6] 32.4 µM

NC(=O)N(O)[C@@H]1COc2cc(OCc3ccccc3)ccc21
inactive: [1] | [2] | [4] | [5] | [6]

c1ccc(C(O[C@@H]2CCCN(CCc3ccc4c(c3)OCO4)C2)c2ccccc2)cc1
active: [1] 26.5 µM | [2] 27.6 µM | [3] 28.4 µM | [4] 14.1 µM | [5] 16.3 µM | [6] 24.3 µM | [9] 4.89 µM
inactive: [8]
